# According to PubChem BioAssay (Tox21):
# Unmarked numbers belong to inactive results. Records with an inconclusive call do not appear. Where a call stands in place of a potency, no number is given. Activity calls are given as the source filed them. Unless noted, calls come from the whole dose curve; as a rule, active = well fitted curve in the direction sought with a large enough effect in the repeat runs; inconclusive = weak or mixed curves; inactive = no such curve, though single readings can be large; an effect the other way counts as inactive or inconclusive.
# Key:
# [1] = qHTS assay for small molecule agonists of the p53 signaling pathway (AID 651631; calls by dose curve; note: nearly all actives have a fitted effect of over 15% in size; note: potency is the fitted concentration of half-maximal effect)
# How it was run: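 Beta-lactamase reporter activity under p53 response elements was quantified in HCT-116 cells by FRET fluorescence, following 16 h incubation with test compounds at 37 °C and 2 h substrate development at room temperature.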
# [2] = qHTS assay for small molecules that induce genotoxicity in human embryonic kidney cells expressing luciferase-tagged ATAD5 (AID 651632); note: nearly all actives have a fitted effect of over 15% in size; note: potency is the fitted concentration of half-maximal effect
# How it was run: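 Test compounds were delivered by pin tool onto HEK293T reporter cells (2,000/well) expressing ATAD5 fused to luciferase. After 16 hr at 37C, 5% CO2, Amplite was added for 30 min at room temperature and luminescence was measured.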
# [3] = qHTS assay for small molecule agonists of the p53 signaling pathway - cell viability (AID 651633; calls by dose curve;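 note: p53RE-bla HCT reporter cells with a stable beta-lactamase p53 reporter; series mostly up to about 83 µM; nearly all actives have a fitted effect of over 30% in size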)
# How it was run: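 p53RE-bla cells were treated with compound for 16 hours at 37 C. Cytotoxicity was then measured as CellTiter-Glo luminescence after 30 min at room temperature.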
# [4] = qHTS assay for small molecules that induce genotoxicity in human embryonic kidney cells expressing luciferase-tagged ATAD5 - cell viability (AID 651634; calls by dose curve; note: nearly all actives have a fitted effect of over 25% in size)
# How it was run: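 Quantitative high-throughput format. HEK293T cells expressing ATAD5 fused to luciferase were plated at 2,000 cells/well and treated 15.5 hr with compound versus DMSO. Viability was determined by fluorescent live-cell protease substrate, 30 min at 37C.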
# [5] = qHTS assay for small molecule disruptors of the mitochondrial membrane potential - cell viability (AID 720634; calls by dose curve;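 note: human HepG2 liver cancer cells; series mostly up to about 83 µM; nearly all actives have a fitted effect of over 20% in size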)
# How it was run: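 Same-well counter-screen: following the MMP dye addition, CellTiter-Glo was added to 1 hr compound-treated HepG2 cells and luminescence read after 30 min at room temperature.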
# [6] = qHTS assay for small molecule disruptors of the mitochondrial membrane potential (AID 720635)
# How it was run: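 HepG2 cells exposed to compound 1 hr at 37C, then Mito-MPS dye 30 min. Ratio read of aggregate (540/590 nm) versus monomer (490/535 nm) fluorescence.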
# [7] = qHTS assay to test for compound auto fluorescence at 590 nm (red) in HepG2 cells (AID 720674)
# How it was run: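 Seeding: 2,000 HepG2 cells/well, MEM/10% FBS, overnight 37 C. Dosing: compound vs DMSO. Incubation: 1 hr, 37 C, 5% CO2. Read: fluorescence 540 ex/590 em, Rose Bengal sodium as red reference.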
# [8] = qHTS assay to test for compound auto fluorescence at 535 nm (green) in HepG2 cells (AID 720675)
# [9] = qHTS assay to test for compound auto fluorescence at 460 nm (blue) in HEK293 cells (AID 720678)
# How it was run: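 Triamterene serves as the blue fluorophore standard. Compound signal at 405/460 nm is read in HEK293 wells (2,000 cells, 10% dialyzed FBS) after overnight treatment at 37C.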
# [10] = qHTS assay to test for compound auto fluorescence at 590 nm (red) in HEK293 cells (AID 720679)
# How it was run: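 We plated HEK293 cells in 10% dialyzed FBS medium, let them adhere for 4-5 hr, then added 23 nL compound. Overnight at 37C and 5% CO2 preceded fluorescence measurement at 540/590nm.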
# [11] = qHTS assay to test for compound auto fluorescence at 535 nm (green) in HEK293 cells (AID 720680)
# [12] = qHTS assay to test for compound auto fluorescence at 460 nm (blue) in HEK293 cell free culture (AID 720681)
# How it was run: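 Compounds were added to cell-free DMEM with 10% FBS and fluorescence read directly. The blue channel used 405 nm excitation and 460 nm emission, with triamterene as the reference fluorophore.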
# [13] = qHTS assay to test for compound auto fluorescence at 535 nm (green) in HEK293 cell free culture (AID 720682)
# How it was run: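 Each library compound, or DMSO control, is added by pintool to medium alone, comprising DMEM and 10% FBS. Emission at 535 nm following 485 nm excitation is quantified against fluorescein.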
# [14] = qHTS assay to test for compound auto fluorescence at 590 nm (red) in HEK293 cell free culture (AID 720683)
# How it was run: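 Cell-free wells of DMEM with 10% FBS received compound, and intrinsic fluorescence was read at excitation/emission 540/590 nm. Values expressed as equivalence to Rose Bengal sodium.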
# [15] = qHTS assay to test for compound auto fluorescence at 590 nm (red) in HepG2 cell free culture (AID 720684)
# How it was run: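 Auto fluorescence equivalency versus Rose Bengal sodium, red channel Ex/Em 540/590 nm; compounds in cell-free MEM/10% FBS; DMSO vehicle control.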
# [16] = qHTS assay to test for compound auto fluorescence at 460 nm (blue) in HepG2 cell free culture (AID 720685)
# How it was run: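 Cell-free plates of MEM plus 10% FBS received 23 nL compound or DMSO vehicle; blue-channel (405/460 nm) intensity scored against triamterene as reference fluorophore.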
# [17] = qHTS assay to test for compound auto fluorescence at 535 nm (green) in HepG2 cell free culture (AID 720686)
# [18] = qHTS assay to test for compound auto fluorescence at 460 nm (blue) in HepG2 cells (AID 720687)
# How it was run: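 HepG2 cells in MEM with 10% FBS, attached overnight at 37 C, were exposed to compound or DMSO for 1 hr at 37 C, 5% CO2. Blue fluorescence was read at 405/460 nm, with triamterene as reference fluorophore.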
# [19] = molecular target: Glucocorticoid receptor (Homo sapiens) (UniProt P04150); test: qHTS assay to identify small molecule agonists of the glucocorticoid receptor (GR) signaling pathway (AID 720691; active = well fitted activation curve with a large enough effect in the signal ratio in the repeat runs, not every such curve was filed as active; the % refers to the signal ratio)
# How it was run: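 A HeLa cervical cancer line expressing GR and a glucocorticoid response element-driven beta-lactamase gene is treated with compounds for 18 h; LiveBLAzer B/G FRET substrate is then applied and fluorescence read.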
# [20] = molecular target: Glucocorticoid receptor (Homo sapiens) (UniProt P04150); test: qHTS assay to identify small molecule antagonists of the glucocorticoid receptor (GR) signaling pathway (AID 720692; active = well fitted inhibition curve with a large enough effect in the signal ratio in the repeat runs, not every such curve was filed as active; the % refers to the signal ratio)
# How it was run: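 GRE-bla HeLa line, dex-stimulated (5 nM final). Compound exposure 18 h, 37 C. Beta-lactamase FRET read after 2 h RT substrate.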
# Sequence of Glucocorticoid receptor (Homo sapiens) (P04150 whole entry, looked up): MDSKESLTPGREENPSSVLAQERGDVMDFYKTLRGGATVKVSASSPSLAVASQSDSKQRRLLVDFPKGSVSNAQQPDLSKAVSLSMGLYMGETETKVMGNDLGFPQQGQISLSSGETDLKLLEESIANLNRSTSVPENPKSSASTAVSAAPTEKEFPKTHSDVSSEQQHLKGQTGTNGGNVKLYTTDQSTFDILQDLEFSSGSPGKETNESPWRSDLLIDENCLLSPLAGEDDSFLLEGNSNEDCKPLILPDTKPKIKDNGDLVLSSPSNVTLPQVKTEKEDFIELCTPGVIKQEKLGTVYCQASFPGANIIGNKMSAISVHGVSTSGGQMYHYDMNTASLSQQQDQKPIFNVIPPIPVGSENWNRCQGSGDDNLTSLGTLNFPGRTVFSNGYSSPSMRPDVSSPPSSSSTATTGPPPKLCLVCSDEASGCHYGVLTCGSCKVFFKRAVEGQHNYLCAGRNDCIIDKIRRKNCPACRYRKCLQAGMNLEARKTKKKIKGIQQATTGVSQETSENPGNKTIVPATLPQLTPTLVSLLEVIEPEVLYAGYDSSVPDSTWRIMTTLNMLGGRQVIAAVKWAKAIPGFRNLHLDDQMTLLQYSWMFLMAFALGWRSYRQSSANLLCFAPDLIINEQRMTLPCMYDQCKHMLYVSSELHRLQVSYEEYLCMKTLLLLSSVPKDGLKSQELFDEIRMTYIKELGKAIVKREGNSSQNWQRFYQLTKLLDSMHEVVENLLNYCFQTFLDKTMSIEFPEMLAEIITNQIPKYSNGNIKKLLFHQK
compound,measurement,setting,value
N=C(N)N,Potency,[1],inactive
same,Potency,[2],inactive
same,outcome,[3],inactive
same,outcome,[4],inactive
same,outcome,[5],inactive
same,Potency,[6],inactive
same,outcome,[7],inactive
same,outcome,[8],inactive
same,outcome,[9],inactive
same,outcome,[10],inactive
same,outcome,[11],inactive
same,outcome,[12],inactive
same,outcome,[13],inactive
same,outcome,[14],inactive
same,outcome,[15],inactive
same,outcome,[16],inactive
same,outcome,[17],inactive
same,outcome,[18],inactive
same,Potency,[19],inactive
same,outcome,[20],inactive
C[C@]12C=CC(=O)C=C1[C@@H](F)C[C@@H]1[C@@H]2[C@@H](O)C[C@@]2(C)[C@H]1CC[C@]2(O)C(=O)CO,Potency,[1],inactive
same,Potency,[2],inactive
same,outcome,[3],inactive
same,outcome,[4],inactive
same,outcome,[5],inactive
same,Potency,[6],inactive
same,outcome,[7],inactive
same,outcome,[8],inactive
same,outcome,[9],inactive
same,outcome,[10],inactive
same,outcome,[11],inactive
same,outcome,[12],inactive
same,outcome,[13],inactive
same,outcome,[14],inactive
same,outcome,[15],inactive
same,outcome,[16],inactive
same,outcome,[17],inactive
same,outcome,[18],inactive
COc1ccc2cc(CCC(C)=O)ccc2c1,Potency,[1],inactive
same,Potency,[2],4.52 µM (active)
same,outcome,[3],inactive
same,outcome,[4],inactive
same,outcome,[5],inactive
same,Potency,[6],inactive
same,"fluorescence, relative to Rose Bengal",[7],-0.0879% [at 18.6 µM]
same,"fluorescence, % of fluorescein control",[8],-0.11% [at 18.6 µM]
same,"fluorescence, % of triamterene",[9],0.0581% [at 18.6 µM]
same,"fluorescence, % of fluorescent control",[10],0.875% [at 18.6 µM]
same,"fluorescence, % of fluorescein",[11],-0.0683% [at 18.6 µM]
same,"fluorescence, % of fluorescent control",[12],-0.26% [at 18.6 µM]
same,activity change,[13],-0.0416% [at 18.6 µM]
same,"fluorescence, % of fluorescent control",[14],0.474% [at 18.6 µM]
same,"fluorescence, % of Rose Bengal",[15],-0.0935% [at 18.6 µM]
same,"fluorescence, % of fluorescent control",[16],0.0413% [at 18.6 µM]
same,"fluorescence, % of fluorescein control",[17],-0.0938% [at 18.6 µM]
same,"fluorescence, % of fluorescent control",[18],0.0207% [at 18.6 µM]
same,Potency,[19],inactive
COC(=O)c1ccc(C(=O)O)cc1,Potency,[1],inactive
same,Potency,[2],inactive
same,outcome,[3],inactive
same,outcome,[4],inactive
same,outcome,[5],inactive
same,Potency,[6],inactive
same,outcome,[7],inactive
same,outcome,[8],inactive
same,outcome,[9],inactive
same,outcome,[10],inactive
same,outcome,[11],inactive
same,outcome,[12],inactive
same,outcome,[13],inactive
same,outcome,[14],inactive
same,outcome,[15],inactive
same,outcome,[16],inactive
same,outcome,[17],inactive
same,outcome,[18],inactive
same,Potency,[19],inactive
same,outcome,[20],inactive
CCCCN=C(N)N=C(N)N,Potency,[1],inactive
same,Potency,[2],inactive
same,outcome,[3],inactive
same,outcome,[4],inactive
same,outcome,[5],inactive
same,Potency,[6],inactive
same,outcome,[7],inactive
same,outcome,[8],inactive
same,outcome,[9],inactive
same,outcome,[10],inactive
same,outcome,[11],inactive
same,outcome,[12],inactive
same,outcome,[13],inactive
same,outcome,[14],inactive
same,outcome,[15],inactive
same,outcome,[16],inactive
same,outcome,[17],inactive
same,outcome,[18],inactive
same,Potency,[19],inactive
same,outcome,[20],inactive
C=CCN1CCc2nc(N)sc2CC1,Potency,[1],inactive
same,Potency,[2],inactive
same,outcome,[3],inactive
same,outcome,[4],inactive
same,outcome,[5],inactive
same,Potency,[6],inactive
same,outcome,[7],inactive
same,outcome,[8],inactive
same,outcome,[9],inactive
same,outcome,[10],inactive
same,outcome,[11],inactive
same,outcome,[12],inactive
same,outcome,[13],inactive
same,outcome,[14],inactive
same,outcome,[15],inactive
same,outcome,[16],inactive
same,outcome,[17],inactive
same,outcome,[18],inactive
same,Potency,[19],inactive
same,outcome,[20],inactive
CC(CN1CC(=O)NC(=O)C1)N1CC(=O)NC(=O)C1 (stereo not given),Potency,[1],11.9 µM (active)
same,Potency,[2],inactive
same,outcome,[3],inactive
same,outcome,[4],inactive
same,outcome,[5],inactive
same,Potency,[6],inactive
same,outcome,[7],inactive
same,outcome,[8],inactive
same,outcome,[9],inactive
same,outcome,[10],inactive
same,outcome,[11],inactive
same,outcome,[12],inactive
same,outcome,[13],inactive
same,outcome,[14],inactive
same,outcome,[15],inactive
same,outcome,[16],inactive
same,outcome,[17],inactive
same,outcome,[18],inactive
